# Shown are actives, neighbours in structure and some others; about 5.4% of the full set was active somewhere.
# LASV entry inh = qHTS for Inhibitors of binding or entry into cells for Lassa Virus; Lassa virus pseudotype entry inhibition, cell reporter; Potency, µM (highest dose often 37.9 µM), for inactives: at the top dose activity change, negative = inhibition, hits mostly inhibitors; 300,000 compounds, 1.2% hits; AID 540256, 2011; calls by dose curve; tested in HEK293 cells; note: nearly all actives have a fitted effect of over 50% in size
# FMDV antiviral = High Throughput Screening for Foot and Mouth Disease Virus Antivirals. 410,000 compounds, 1.2% hits. FMDV antiviral cell-based qHTS. Potency, µM (top dose mostly 57.9 µM), for inactives: top-dose activity change, negative = inhibition, hits mostly inhibitors. AID 1159524, 2015; calls by dose curve; tested in HEK293T cells; note: read-out not given here; nearly all actives have a fitted effect of over 45% in size
# Marburg entry inh = qHTS for inhibitors of binding or entry into cells for Marburg Virus | Marburg virus pseudotyped entry inhibition, cell reporter | Potency, µM (titrated, usually from 37.8 µM), without a hit: at the highest dose activity change, negative = inhibition, usual class: inhibitors | 300,000 compounds, 1.8% hits | AID 540276, 2011; calls by dose curve; tested in HEK293 cells
# Vaccinia Venus = qHTS for Stage-Specific Inhibitors of Vaccinia Orthopoxvirus: Venus Reporter Primary qHTS | Vaccinia virus Venus reporter expression, fluorescence | Potency, µM (highest dose often 36.5 µM), without a hit: at the highest dose activity change, negative = inhibition, usual class: inhibitors | 330,000 compounds, 0.46% hits | AID 720580, 2013; calls by dose curve; tested in A549 cells; note: nearly all actives have a fitted effect of over 30% in size
# Sm TGR inh = qHTS Assay for the Inhibitors of Schistosoma Mansoni Peroxiredoxins | Potency, µM (series often up to 114 µM), for the others: top-dose activity change, negative = inhibition, hits mostly inhibitors | purified TGR, DTNB reduction, TNB absorbance 405 nm | 360,000 compounds, 3% hits; active = well fitted inhibition curve with a large enough effect; inconclusive = small, poorly fitted or top-dose-only effect; inactive = no such curve, though single readings can be large or run the other way; note: nearly all actives have a fitted effect of over 60% in size
#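 First, TGR (20 nM dispensed) and NADPH were mixed with compound. Second, a 15 min room-temperature incubation followed. Third, further NADPH and then DTNB were added to start the reaction. Finally, TNB absorbance was monitored kinetically.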
# Vaccinia mCherry = qHTS for Stage-Specific Inhibitors of Vaccinia Orthopoxvirus: mCherry Reporter Primary qHTS; Vaccinia virus mCherry reporter infection, fluorescence; Potency, µM (titrated, usually from 36.5 µM), for the others: top-dose activity change, negative = inhibition, usual class: inhibitors; 310,000 compounds, 0.63% hits; AID 720579, 2013; calls by dose curve; tested in A549 cells; note: nearly all actives have a fitted effect of over 35% in size
# An asterisk follows results filed as active; i = inactive; ? = inconclusive; . = no result shown; ! = a repeat was not active; [ ] = remark or other dose. % is set by controls: 0 for no effect and ±100 for the full control effect; potency is the fitted concentration of half-maximal effect.
SMILES,LASV entry inh,FMDV antiviral,Marburg entry inh,Vaccinia Venus,Sm TGR inh,Vaccinia mCherry
COc1cccc(NC(=O)c2ccc(CN3CCN(c4ccccc4)CC3)cc2)c1,?,?,5.8µM*,.,-4%,.
O=C(/C=C/c1cccs1)NCc1cccs1,.,60%,.,.,.,.
Cc1ccccc1NC(=O)CSc1nnc(-c2ccco2)c(-c2ccco2)n1,16%,-18%,-6%,.,3.5µM*,.
N/C(=N\OC(=O)N1CCOCC1)c1ccc(Cl)cc1,?,16%,10µM*,-13%,1%,-14%
COC(=O)C1=C(C)NC(=O)/C1=C\c1cc(C)n(-c2c(C)cccc2C)c1C,?,.,12µM*,-5%,-34%,-6%
Cn1c(C(=O)NCc2ccccc2Cl)cc2sc(Cl)cc21,.,12%,3.2µM*,-7%,7%,-10%
CCOC(=O)C(O)(c1ccc(N(CC)S(=O)(=O)c2ccccc2)cc1)C(F)(F)F (stereo unspecified),?,-1%,-17%,-11%,14%,-20%
Cc1oc(-c2ccc(Cl)cc2)nc1CS(=O)CC(=O)NCc1ccc2c(c1)OCO2 (stereo unspecified),.,-28%,.,-10%,14µM*,-1%
CCOc1ccc(/C=C/C(O)=C2/C(=O)N(C)C3(C)CC2c2ccccc2O3)cc1OC (stereo unspecified),3.5µM*,?,?,-28%,-6%,?
CC(C)c1ccc(-n2c(-c3ccccc3)c[n+]3c2CCc2ccccc2-3)cc1,3.2µM*,11µM*,?,?,-17%,?
Cn1c2ccccc2c2c(C(=O)O)cn(C3CCCC3)c(=O)c21,.,-25%,.,-8%,2%,-4%
Cc1ccc(-n2nnc(-c3nsc(NC(=O)c4ccc(C)c(C)c4)n3)c2C)cc1,?,-7%,.,-21%,12%,i
Cc1cccc2cc3c(N)c(C(=O)N4CCOCC4)sc3nc12,11µM*,49%,?,?,9%,?
CN(C)/C=C1\C(=O)ON=C1c1ccccc1,2%,-20%,1%[46.1 µM],-8%,69%,i
COc1ccc(OC)c(NC(=O)c2cnn(-c3ccc(C)cc3)c2C2CCNCC2)c1,7%[46.1 µM],-2%,.,1%,5%,-18%
Cc1ccc(-c2noc(CSc3nnc(CCc4ccccc4)n3-c3ccccc3)n2)cc1,?,-23%,?,.,-25%,.
C1=C(c2ccc3c(c2)CN(Cc2cccn2-c2ncccn2)CCO3)Cc2ccccc21,.,-10%,.,-5%,.,-11%
C=CC[C@@H]1C=CC(O/N=C/C[C@@H]2C=C[C@H](OC(C)=O)[C@@H](COC(C)=O)O2)[C@@H](CO)O1 (stereo partly specified),.,.,4%[14.2 µM],.,.,.
CC(C)(C)OC(=O)N1CCC(c2c(C(=O)N3CCN(C4CCCCC4)CC3)cnn2-c2cccc(Cl)c2)CC1,?,-25%,.,-19%,-6%,-19%
Cc1ccc(NC2=C/C(=N\S(=O)(=O)c3cccs3)c3ccccc3C2=O)c(C)c1,?,25µM*,?,6.3µM*,-31%,10µM*
Cc1c(C(=O)NCc2ccc3c(c2)OCO3)cnn1-c1ncc2c(n1)-c1ccccc1CC2,.,47%,.,?,.,?
CC(C)(C)C(=O)NC(=S)Nc1ccc(S(=O)(=O)Nc2nccs2)cc1,33%[46.1 µM],59%,?,-11%,?,i
Cc1ccc(OCc2nc(-c3ccc(C(=O)N4CCN(c5ccc(Cl)cc5)CC4)cc3)oc2C)cc1,.,-26%,-16%[46.1 µM],-28%,1%,-23%
Cc1nc(NC(=O)C(Cl)Cl)sc1C(=O)N(C)C,3%,-16%,?,-10%,-9%,i
Cc1ccc2cccnc2c1NC(=S)NC(=O)c1ccccc1,17%,?,-8%,.,35µM*,.
SMILES,LASV entry inh,FMDV antiviral,Marburg entry inh,Vaccinia Venus,Sm TGR inh,Vaccinia mCherry
COc1ccccc1Cn1c(C)c(C(=O)NCc2cccc(C)c2)sc1=O,.,-10%,.,-4%,.,i
COCCCNC(=O)c1ccc(Cn2c(=O)c3ccccc3n(CC(=O)Nc3c(C)cccc3C)c2=O)cc1,-1%[46.1 µM],-6%,-7%[46.1 µM],3%,8%,3%
N#Cc1c(N2CCN(c3ccc([N+](=O)[O-])cc3)CC2)[n+](=O)c2ccc(Cl)cc2n1[O-],10µM*,?,?,-21%,.,-16%
COC(=O)C(=C/C(C)=C/c1cccnc1)C(=O)OC,-18%[46.1 µM],22µM*,?,-22%,.,-22%
CC(=NNc1ccc2ccccc2n1)c1ccccc1O,3.2µM*,?,?,-20%,.,-14%
CCCCN(C(=O)CN1CC(C)OC(C)C1)c1c(N)n(CC(C)C)c(=O)[nH]c1=O (stereo unspecified),-1%,-15%,14%,-5%,-10%,i
CCc1ccc2oc(-c3ccc(NC(=O)c4cccc(Cl)c4Cl)cc3)nc2c1,-27%[46.1 µM],13µM*,.,-15%,10%,i
COc1ccc(-n2c(CCC(=O)O)ccc2-c2ccccc2)cc1,?,9%,.,-3%,40µM*!,6%
O=c1ccc2c(-c3ccccc3)c3ccc(O)cc3oc-2c1,-18%,-20%,2%[46.1 µM],i,8.9µM*,24%
Cc1ccccc1CNC(=O)CN(c1cccc(C)c1C)S(C)(=O)=O,?,-14%,.,-10%,21%,-10%
O=[N+]([O-])c1ccc(CN2CCN(c3ccc([N+](=O)[O-])cc3)CC2)cc1,?,0%,-19%,?,-3%,-25%
Cc1c(C(=O)c2cccc3ccccc23)c2cccc3c2n1[C@H](CN1CCOCC1)CO3,21µM*,-29%,8.9µM*,?,.,-25%
Cn1c(=O)c2c(ncn2CC(COCc2ccc(Cl)cc2)OCc2ccc(Cl)cc2)n(C)c1=O (stereo unspecified),?,?,7.9µM*,?,2%,.
Cc1ccccc1-n1c(O)c(C(c2ccncc2)c2c(O)n(-c3ccccc3C)c(=O)[nH]c2=O)c(=O)[nH]c1=O,2%,2%,?,-3%,1.1µM*,i
CCN(CC)CCN1C(=O)C(=O)/C(=C(/O)c2c(C)[nH]c(C(=O)OC)c2C)C1c1ccc(C)o1 (stereo unspecified),-27%,-7%,0%[46.1 µM],1%[7.34 µM],20µM*,i[7.34 µM]
CC(=O)c1cccc(CN2CCN(Cc3ccc(F)cc3)C(CCO)C2)c1 (stereo unspecified),.,-7%,.,0%,45µM*,i
CCN(CC)c1ccc(CC2C(=O)N(C)C(=O)N(C)C2=O)cc1,-12%,-4%,0%,12%,14µM*,-12%
N/C(=N\OC(=O)N1CCOCC1)c1ccccc1,12µM*,.,?,-26%,8%,i
COc1cccc(C2=NS(=O)(=O)N(C)C(C(=O)Nc3ccccc3SC)=C2)c1,1%[46.1 µM],-13%,3%[46.1 µM],-9%,-8%,-7%
N#Cc1ccc(N2CCCNCC2)nc1,.,-3%,.,.,28µM*,.
C=CCc1cccc2cc(-c3nc4ccc(C(=O)O)cc4[nH]3)c(=O)oc12,1%[46.1 µM],16µM*,.,-8%,3%,i
CCCOc1ccc(/C(O)=C2/C(=O)C(=O)N(CCN(C)C)C2c2ccco2)cc1 (stereo unspecified),-8%,0%,6%,-7%,45µM*,.
CCN(Cc1ccccc1)S(=O)(=O)c1ccc(C(=O)N(CCCN(C)C)c2nc3c(F)cccc3s2)cc1,?,3%,8.9µM*,-19%,-12%,-23%
CC(C)(C)c1ccc(OCc2nnc(-c3ccccc3)o2)cc1,20%[46.1 µM],12%,?,5%,10%,-2%

# Bioassay records from PubChem BioAssay.
